Assay outcomes as filed in PubChem.
In the library only some 3.2% were active in any assay of this set; here they are far more common.
MsrA inhibitor: bovine MsrA enzyme inhibitors, primary screen, biochemical, absorbance, HTS; purified bovine MsrA, absorbance read-out; hit rate 0.75% among 360,000; inhibition, % at 15.5 µM; Methionine sulfoxide reductase A (Bos taurus); AID 651718, 2012; in the data active = inhibition above about 4.5%;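 note: 0% = vehicle wells with enzyme and 100% = reference inhibitor wells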
rCAG RNA binder: binders of r(CAG) RNA repeats, primary screen, biochemical, fluorescence; r(CAG) RNA repeat, TO-PRO-1 dye displacement fluorescence; inhibition, % at 3 µM; hit rate 1.3% among 370,000;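 active = inhibition above the plate cutoff, the mean of all test compounds on that plate plus 3 SD, cut at about 35% in these data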;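 note: 0% = DMSO alone and 100% = 100 µM mitoxantrone as full dye displacement; higher means more dye released from RNA so lower well fluorescence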
bovine MsrA act: bovine MsrA enzyme activators, primary screen, biochemical, absorbance, HTS; purified bovine MsrA, absorbance read-out; activation, % at 10.6 µM; hit rate 0.3% among 360,000; in the data active = activation above about 7.5%;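 note: 0% = vehicle and 100% = reference activator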
PG9 binder: binders of HIV-1 gp120 antibody PG9, primary screen, biochemical, TR-FRET; HIV-1 gp120 / PG9 antibody interaction; TR-FRET gp120-PG9 antibody binding; inhibition, % at 6.7 µM; hit rate 0.43% among 360,000; AID 624416, 2012; in the data active = inhibition above about 8.5%
sPLA2-III inh: human group III sPLA2 inhibitors, primary screen, biochemical, QFRET, BODIPY PC-A2 liposome substrate; Group 3 secretory phospholipase A2 (Homo sapiens), Q9NZ20; QFRET BODIPY PC-A2 liposome hydrolysis, fluorescence; inhibition, % at 12.2 µM; hit rate 0.56% among 370,000;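 active = inhibition above mean plus 3 SD of compounds lying within the high and low control bounds, cut at about 19% in these data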;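 note: 0% = median of test compound wells and 100% = no enzyme DMSO wells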
Target sequence (Q9NZ20 whole entry, looked up): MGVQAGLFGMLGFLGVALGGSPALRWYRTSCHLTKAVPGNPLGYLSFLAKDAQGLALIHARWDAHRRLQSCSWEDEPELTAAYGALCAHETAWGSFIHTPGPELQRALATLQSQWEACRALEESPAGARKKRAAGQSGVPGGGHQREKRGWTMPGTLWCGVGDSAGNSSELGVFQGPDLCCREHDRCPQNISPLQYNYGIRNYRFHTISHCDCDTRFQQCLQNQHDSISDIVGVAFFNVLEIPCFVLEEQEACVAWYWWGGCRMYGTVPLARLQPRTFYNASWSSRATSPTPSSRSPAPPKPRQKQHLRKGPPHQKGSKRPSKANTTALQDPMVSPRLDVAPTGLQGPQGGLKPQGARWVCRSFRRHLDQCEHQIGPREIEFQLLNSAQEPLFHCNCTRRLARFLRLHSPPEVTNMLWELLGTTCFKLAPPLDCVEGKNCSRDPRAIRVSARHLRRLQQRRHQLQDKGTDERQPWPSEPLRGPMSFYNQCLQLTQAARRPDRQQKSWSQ
PG9 binder conf: binders of anti-gp120 antibody PG9, confirmation, biochemical, TR-FRET; TR-FRET PG9 antibody binding; hit rate 90% among 1,500; shares compounds with PG9 binder; inhibition, % at 6.7 µM; in the data active = inhibition above about 9%
PGV04 Ab binding: binders of control antibody PGV04, counter-screen for PG9 antibody binder project, biochemical, TR-FRET, distinct HIV envelope site; hit rate 95% among 1,500; shares compounds with PG9 binder; inhibition, % at 6.7 µM; TR-FRET PGV04 antibody-gp120 binding; AID 651604, 2012; in the data active = inhibition above about 9.5%
PG9 bind DR: small-molecule binders of antibody PG9, dose response, biochemical, TR-FRET, HIV-1 gp120 antibody; shares compounds with PG9 binder; TR-FRET PG9 antibody-gp120 binding inhibition; IC50, µM; 95 tested, under 10 active; AID 651848, 2012; in the data active = IC50 below about 10 µM
PGV04 binding DR: binders of control antibody PGV04, dose response, counter-screen for PG9 antibody binder project, biochemical, TR-FRET, distinct HIV envelope site | shares compounds with PG9 binder | TR-FRET binding to control antibody PGV04 | IC50, µM | hit rate 20% among 95 | AID 651937, 2012
PG126 DR counter: binders of control antibody PG126, dose response, counter-screen for PG9 antibody binder project, biochemical, TR-FRET, distinct HIV envelope site | hit rate 20% among 95 | shares compounds with PG9 binder | TR-FRET binding to antibody PG126, counterscreen | IC50, µM
The depositor's hits bear a star; i = inactive; x = no result shown; ! = not confirmed by another sample. Cut-off read from the data, not from the text of the source, unless noted: active = IC50 below about 9 µM; inactive = the rest.

SMILES	MsrA inhibitor	rCAG RNA binder	bovine MsrA act	PG9 binder	sPLA2-III inh	PG9 binder conf	PGV04 Ab binding	others
Cc1ccc2nc(NC(=O)/C=C/c3ccc4c(c3)OCO4)sc2c1	0	1	-6	0	15	x	x
CC1=Nc2ccc(C)cc2/C1=C/c1c(N)n2oc(C)cc2nc1=O	1	9	-6	17*!	7	20*	43*
CCc1nc2c(OCc3ccc(Cl)cc3Cl)cccn2c1N(C)C(=O)CC(C)C	1	0	-5	2	0	x	x
CNc1ccccc(C(=O)/C=C/c2ccccc2OC)c1=O	2	26	0	-2	7	x	x
COc1cc(C(=O)NCc2ccc(-c3nc4ccccc4s3)cc2)cc(OC)c1OC	1	6	-3	10*	-15	19*	29*
CCCCCN(C(=O)CCC(=O)OCc1cccc(Br)c1)c1c(N)n(CCCC)c(=O)[nH]c1=O	-1	0	0	-1	6	x	x
C=CCn1c(C)c(C(=O)OCC)c2cc(O)c3ccccc3c21	1	8	-4	11*	-21	4	3	PG9 bind DR=>67;PGV04 binding DR=>67;PG126 DR counter=>67
CC(Sc1ncnc2sc(-c3ccccc3)cc12)C(=O)N1CCNC1=O (centres undefined)	0	2	-4	-4	4	x	x
Cc1cc(SCC(=O)NC2CC2)nc2ccccc12	2	1	-3	11*	7	12*	16*
COC(=O)CSc1nc2cc3c(cc2cc1C#N)OCO3	1	-1	-4	15*	8	33*	71*
O=C(CSc1nnc(-c2ccccc2)n1-c1ccc(Cl)cc1)Nc1ccccc1-c1ccccc1	x	10	x	x	8	x	x
C=CCN1C(=O)/C(=C2/Sc3ccc(OC)cc3N2C)SC1=Nc1cccc(O)c1	2	10	-3	11*	5	41*	59*
O=C(Nc1ccc2c(c1)C(=O)NC2=O)c1cccc(Cl)c1	1	4	-1	17*	-6	28*	47*
S=c1nc(COc2ccccc2)[nH]c2ccccc12	0	13	0	13*	9	9.2*	9.4*
COc1ccc(C2/C(=C(/O)c3ccc(F)cc3)C(=O)C(=O)N2CCCN(C)C)cc1 (centres undefined)	0	-2	-2	-2	0	x	x
Cc1sc2nc(SCC(=O)NCc3ccco3)[nH]c(=O)c2c1C	2	7	-1	28*	-4	29*	42*
FC(F)(F)c1nc(=S)c2ccccc2[nH]1	2	2	-3	17*	15	11*	9.9*
N#Cc1c(N)c(C#N)c(-c2ccc3c(c2)OCO3)c2c1CCCC2	0	4	-3	11*	9	10*	23*
COc1ccc(CNCC#CC2=CCCCC2)c(OC)c1	x	2	x	x	-7	x	x
CCc1ccccc1NC(=O)CC1S/C(=N\c2nccs2)N(CC)C1=O (centres undefined)	1	-4	-12	15*	-21	9.0*	12*
CCC(C)CNC(=O)CN1C(=O)C2CCCCN2C(=O)c2ccccc21 (centres undefined)	x	-1	x	x	5	x	x
Cn1ccc2c(-c3ccccc3F)cc3c(c21)C1CCC3C1 (centres undefined)	2	0	-3	-1	8	x	x
c1ccc(-n2cnc3cc(NCc4cccs4)ccc32)cc1	0	-1	-1	-1	2	x	x
Fc1ccccc1Cn1nnc(-c2ccc3c(c2)OCO3)n1	-1	-6	-2	0	-3	x	x
Cc1nnsc1Sc1ccccn1	-2	-1	-4	-2	0	x	x
SMILES	MsrA inhibitor	rCAG RNA binder	bovine MsrA act	PG9 binder	sPLA2-III inh	PG9 binder conf	PGV04 Ab binding	others
N#Cc1cccc(-c2ccccc2C(=O)NC2CCCCN(Cc3ccc(Cl)cc3)C2=O)c1 (centres undefined)	x	4	x	x	-3	x	x
COc1ccc(/C(O)=C2/C(=O)C(=O)N(CCN(C)C)C2c2ccc(F)cc2)cc1Cl (centres undefined)	3	3	-3	9.5*	0	20*	23*
O=C(Nc1sc2c(c1C(=O)NCc1ccco1)CCCC2)c1ccc2c(c1)OCO2	2	21	-5	15*	1	8.6*	20*
COC(=O)[C@]12C[C@H](CC(=O)N3CCSCC3)C(=O)N(Cc3ccc(Cl)cc3Cl)C1=C[C@H](C(C)(C)C)O[C@@H]2C	x	8	x	x	2	x	x
COc1ccc(Nc2nc(-c3cccs3)nc3ccccc23)cc1S(=O)(=O)N1CCOCC1	2	21	-2	0	-39	x	x
O=C(CSC1=NS(=O)(=O)c2cc(F)ccc2N1)Nc1ccc(F)cc1	1	24	0	-1	-26	x	x
Cc1cccc(N=C2NC(=O)/C(=C/c3cccn3C)S2)c1C	0	7	-4	-3	-25	x	x
S=c1[nH]c2ccccc2n2cccc12	3	6	-2	23*	12	17*	15*	PG9 bind DR=i;PGV04 binding DR=i;PG126 DR counter=i
CN(CCCOC(=O)c1cc2ccccc2o1)C1CN(Cc2cn(Cc3ccccc3Cl)nn2)S(=O)(=O)C1 (centres undefined)	x	1	x	x	-12	x	x
Cc1nn(-c2ccccc2)c(Cl)c1/C=C1\SC(=S)N(CCCCCC(=O)O)C1=O	1	33	-4	1	-29	x	x
Cc1cc(SCC(=O)NCC2CCCO2)nc2ccccc12 (centres undefined)	0	-4	4	12*	-9	17*	20*
O=C(CNC(=O)c1sc2ccccc2c1Cl)Nc1ccccc1F	-1	2	-1	12*	3	17*	32*
CCCCOC(=O)Nc1ccc(S(=O)(=O)Nc2nccs2)cc1	-1	8	-1	1	-10	x	x
c1ccc(Cc2nnc(Sc3ccccc3)c3ccccc23)cc1	-1	0	-2	29*	-7	29*	36*
